Consider 18 sequences from the OligoGym collection.
Further: reference of the scale not given here.

The target of one experiment is ZNF100. Kind of experiment: pooled miR-30 sensor sort-seq; sequence = guide strand. As to conditions: shRNA.
As for TTTCCTATACAAACCCTGCTGA, the sensor-assay potency score (higher = more potent) is -0.0321.

In the case of TAATTTGTTATCATGTTCTTTG, the sensor-assay potency score (higher = more potent) is -0.537.

On to TTAATTTGTTATCATGTTCTTT, for which the sensor-assay potency score (higher = more potent) was -0.0243.

In turn, TTTGTTATCATGTTCTTTGTGC yielded a sensor-assay potency score (higher = more potent) of 0.633.

Consider TATTTGTACAATATTTCTCAAG, for which the sensor-assay potency score (higher = more potent) was -1.35.

Take TTGAATTTGAAAATGTATGAAA: the sensor-assay potency score (higher = more potent) was -0.873.

In the case of TTAGTGAGGGCTGAGGACCAGT, the sensor-assay potency score (higher = more potent) was -0.895.

For the sequence TTCTCCAGTATAACTTACCTTA, the sensor-assay potency score (higher = more potent) is -0.393.

For TTCAAAATAAGACTGCACCAGA, the sensor-assay potency score (higher = more potent) is 0.0757.

Turning to TTTGTAACTGTAAATTGTCATG, the sensor-assay potency score (higher = more potent) is -1.22.

TTTCTAGTATGTCTTATCTTAT: the sensor-assay potency score (higher = more potent) is -1.12.

In the next experiment the target is ZNF135. The experiment is described as above. The settings on record: shRNA.
For the sequence TGTTCGATAAGTGCTGAGCTGT, the sensor-assay potency score (higher = more potent) was -0.66.

As to TTCTTCAGAGATGCCTTGCTTT, the sensor-assay potency score (higher = more potent) was -0.404.

As to TATTTCTTCAGAGATGCCTTGC, the sensor-assay potency score (higher = more potent) worked out at 0.235.

With TTTCTCATGTGTATGATTGGGT, the sensor-assay potency score (higher = more potent) was 0.467.

For the sequence TTAAGCATTCGTGACATTCATA, the sensor-assay potency score (higher = more potent) was -1.02.

TTGCTTTAGAACTGACAGTTTG: the sensor-assay potency score (higher = more potent) is -1.45.

On to TAGAACTGACAGTTTGACTTTG, for which the sensor-assay potency score (higher = more potent) was -0.0496.
